For orientation: inhibition means the change of the read-out against control, counted positive when it falls.

Screen size: about 340,000 compounds; about 6,900 (2%) were called active. Rule as the data show it: active = inhibition above about 30%; inactive = below that, where a call was filed. The entries come from a sample that favours actives as a whole.

This passage reports inhibition results from PubChem BioAssay AID485344 (National Center for Advancing Translational Sciences (NCATS), 2010).

Chain of D(2) dopamine receptor (Homo sapiens) (P14416 whole entry, looked up): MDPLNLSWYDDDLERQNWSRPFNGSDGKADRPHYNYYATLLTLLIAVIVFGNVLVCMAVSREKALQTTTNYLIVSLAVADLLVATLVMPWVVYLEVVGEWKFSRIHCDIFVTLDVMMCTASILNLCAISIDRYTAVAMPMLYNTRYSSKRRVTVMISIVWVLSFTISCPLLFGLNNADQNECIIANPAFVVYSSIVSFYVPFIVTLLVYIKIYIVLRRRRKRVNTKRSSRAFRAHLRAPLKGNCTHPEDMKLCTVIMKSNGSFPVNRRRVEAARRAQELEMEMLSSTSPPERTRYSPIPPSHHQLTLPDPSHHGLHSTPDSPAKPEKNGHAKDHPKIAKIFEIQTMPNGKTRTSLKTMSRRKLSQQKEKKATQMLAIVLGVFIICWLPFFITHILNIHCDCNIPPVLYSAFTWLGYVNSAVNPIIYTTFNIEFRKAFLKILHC

This test concerns the target D(2) dopamine receptor (Homo sapiens) (UniProt P14416). Kind of test: HTS Assay for Allosteric Antagonists of the Human D2 Dopamine Receptor: Primary Screen for Antagonists. Also: 0% is about no effect. The settings on record: HEK293 TREx D2 cells, calcium flux, dopamine EC80; at 10 µM; hits give high values. In a few lines: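 Calcium flux kinetic readout in an inducible HEK293 TREx D2 line plated overnight at 30 C. After 180 s compound exposure, an EC80 dopamine challenge follows with another 180 s kinetic read to detect antagonism.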
For orientation: Calcium assays in cells follow changes in intracellular calcium, usually with a dye or a luminescent sensor.
As for `COc1cc(CNCc2cccs2)cc(Br)c1OC`, the inhibition is -4.22% (inactive). Next, `Cc1ccc(CN2CCCOCCS2(=O)=O)cc1`: -5.42% (inactive). Next, `CCOc1ccccc1-c1nc(CN2CCC(C(=O)N3CCOCC3)CC2)c(C)o1`: -1.66% (inactive); `N#Cc1ccc(COC(=O)Cn2nnc(-c3ccccc3)n2)cc1`: 32.5% (active). Regarding `O=C(O)c1ccc(Cn2c(=S)[nH]c3cc(Cl)ccc3c2=O)cc1`, the inhibition is -1.7% (inactive). Consider `O=C(CCNC(=O)c1ccc(Cl)cc1)NC1CCCc2ccccc21` (centres undefined), for which the inhibition is -3.04% (inactive). Take `Cc1ccc(S(=O)(=O)NCCC(=O)NNC(=O)C2COc3ccccc3O2)cc1` (centres undefined): the inhibition was -0.636% (inactive). As to `CN1CCN(/N=C/c2ccc(-c3ccc([N+](=O)[O-])cc3)o2)CC1`, the inhibition is 11.1% (inactive). Next, `O=C(C(Cl)Cl)N1CCN(c2ccccn2)CC1`: 1.9% (inactive); `O=C(Cc1csc(Nc2nc(=S)[nH]c3ccccc23)n1)NCCCN1CCN(c2cccc(Cl)c2)CC1`: 69.4% (active); `CC(OC(=O)c1cc2ccccc2o1)C(=O)Nc1ccc(N2CCOCC2)cc1` (centres undefined): 8.62% (inactive). Next, `CCN(CC(=O)Nc1cc(Cl)ccc1C)C(=O)Cn1c(=O)cnc2ccccc21`: 17.9% (inactive).

Take `O=C(CN1C(=O)c2cccnc2Oc2ccc(Cl)cc21)NCCc1ccccc1`: the inhibition is 10.8% (inactive). Turning to `Cc1c(C(=O)Nc2ccccn2)oc2ccc(Br)cc12`, the inhibition was -19.8% (inactive). In the case of `COc1cccc(C(=O)NCCS(=O)(=O)NCC2CCCO2)c1` (centres undefined), the inhibition was 8.23% (inactive). Next, `O=C(O)CN1c2cccc3cccc(c23)S1(=O)=O`: 14.3% (inactive). For the molecule `COc1ccc(CN2CC(C(=O)NCCN3CCN(c4ccccc4F)CC3)CC2=O)cc1` (centres undefined), the inhibition is 78.4% (active).

For the molecule `COc1ccc(S(=O)(=O)Nc2cc(C)on2)cc1NC(C)=O`, the inhibition was 15.7% (inactive).

With `Cc1c(C)c2c(OCC(=O)N[C@@H](C(=O)O)c3ccccc3)cc3c(c2oc1=O)CCC(C)(C)O3`, the inhibition was 30.5% (active). In the case of `COc1ccccc1NC(=O)COC(=O)COc1ccccc1F`, the inhibition is -3.39% (inactive). Next, `COc1ccc(NC(=O)c2sccc2SCC#N)cc1`: 31.6% (active). Next, `COc1cccc2c(=O)n(CC(=O)N3CCCCCC3)ccc12`: 5.43% (inactive). Turning to `Cc1ccc(OCCNC(=O)CN2C(=O)NC3(CCCC3)C2=O)cc1`, the inhibition was 1.97% (inactive). Next, `CC(=O)Nc1ccc(S(=O)(=O)NC(C)C(=O)OCCOc2ccc(F)cc2)cc1` (centres undefined): 8.18% (inactive); `CC1CCCN(CCOCCOc2ccccc2-c2ccccc2)C1` (centres undefined): 80.4% (active); `C/C=C/c1ccc(OCC(O)CN2CCCCCCC2)c(OC)c1` (centres undefined): -10.5% (inactive). Next, `Cc1ccc2nc(NC(=O)C3CSC4(C)CCC(=O)N34)sc2c1` (centres undefined): -20% (inactive); `Cn1c(=O)[nH]c(=O)c2c1nc(CN(Cc1ccccc1)Cc1ccccc1)n2CCN1CCOCC1`: 10.3% (inactive). Consider `CCc1ccc(CCC(=O)Nc2ccc(S(N)(=O)=O)cc2)o1`, for which the inhibition is 43.5% (active). Next, `COc1ccc(C2C(C#N)=C(N)Oc3n[nH]c(C)c32)cc1CN1CCN(c2ccc(F)cc2)CC1` (centres undefined): 53.9% (active). Next, `Cc1c(C(=O)NC2CCCCC2)oc2ccccc12`: 15.1% (inactive).

As to `Cc1ccsc1C(C(=O)NC1CCCCC1)N(C(=O)Cc1cccs1)C1CC1` (centres undefined), the inhibition was 2.03% (inactive). Next, `Cn1c(SCC(=O)Nc2ccc(N3CCOCC3)cc2)nnc1C(F)(F)F`: 6.16% (inactive); `COc1ccccc1C(CNC(=O)c1ccc(C)c(S(=O)(=O)N2CCCCC2)c1)N(C)C` (centres undefined): 8.09% (inactive). Next, `O=S(=O)(NCCc1ccccn1)c1cc(Cl)cc(Cl)c1O`: 0.268% (inactive); `O=C(CCNC(=O)c1ccccc1)Nc1nc2ccccc2s1`: 9.78% (inactive); `O=C(Cc1ccccc1)NCc1ccc(F)cc1`: 7.68% (inactive). Next, `O=C(Nc1ccc2c(c1)OCO2)C1CC1(Cl)Cl` (centres undefined): 4.68% (inactive). In the case of `Cc1cc(C)n2nc(C(=O)Nc3cccc(S(=O)(=O)N4CCOCC4)c3)nc2n1`, the inhibition is 7.16% (inactive). For `CC(=O)C1=C(C)NC(=O)NC1c1cc(Br)ccc1OCC#N` (centres undefined), the inhibition is -0.972% (inactive). Regarding `O=C(CCNC(=O)c1ccc(Br)cc1)NCC(c1ccco1)N1CCCCC1` (centres undefined), the inhibition is 17% (inactive). Turning to `N[C@@H](Cc1ccccc1)C(=O)N1CCOCC1`, the inhibition is -3.78% (inactive). Next, `C=CCN(c1ccc(C(=O)Nc2cc(C)cc(C)c2)cc1)S(C)(=O)=O`: -5.69% (inactive); `CCOc1ccc(NC(=O)Nc2ccc(N(C)C(C)=O)cc2)cc1`: 31.6% (active). As for `Cc1c(NC(=O)CSc2nnc(-c3cccnc3)n2N)c(=O)n(-c2ccccc2)n1C`, the inhibition was 7.44% (inactive). `O=C(C1CCC1)N1CCN(c2ccccc2)CC1`: the inhibition is 1.73% (inactive).

Consider `CCn1nc(C)c(CN2CCN(Cc3ccc(OC)c(C)c3C)C(CCO)C2)c1C` (centres undefined), for which the inhibition is -7.65% (inactive).

Regarding `CCCc1cc(=O)[nH]c(SCC(=O)N2CCN(S(=O)(=O)c3ccc(C)cc3C)CC2)n1`, the inhibition was 40.9% (active). On to `CCN(CC(=O)NCc1ccc(Cl)cc1)C(=O)CSc1ccccc1`, for which the inhibition was -4.45% (inactive). Turning to `O=S(=O)(c1ccccc1)c1nc(-c2ccccc2)oc1NCCCN1CCOCC1`, the inhibition is 47.7% (active). In the case of `C/C=C/c1ccc(OCCCCN2CCC(C)CC2)c(OC)c1`, the inhibition is 45.6% (active). With `Cc1nc(N)nc(SCc2ccc([N+](=O)[O-])cc2)c1N`, the inhibition is 12.4% (inactive). For `COC(=O)c1ccc(-c2c(-c3ccccc3)ncc3cc(OC)c(OC)cc23)cc1`, the inhibition is -1.67% (inactive).

On to `COc1cccc(C(=O)OCC(=O)c2[nH]c(C)c(C(C)=O)c2C)c1`, for which the inhibition was 8.22% (inactive). Next, `CCO[C@H]1OC(C(=O)N2CCOCC2)=C[C@@H](c2ccc3c(c2)OCO3)[C@@H]1CCCO`: 2.11% (inactive); `COc1cccc(-c2cc(C(=O)N3CCN(c4ccccc4OC)CC3)no2)c1`: 3.44% (inactive); `CCOc1ccc(Br)cc1S(=O)(=O)N1CCC(C(=O)O)CC1`: 39.3% (active). Next, `COc1cccc(NC(=O)CN(C)CC(=O)c2c(N)n(Cc3ccccc3)c(=O)n(C)c2=O)c1`: -15.4% (inactive); `Clc1nc(NC2CCCC2)nc(N2CCOCC2)n1`: -9.32% (inactive); `COc1cccc(C(=O)N2CCCC(CCC(=O)NCc3ccc(F)c(F)c3)C2)c1` (centres undefined): 34.4% (active). In the case of `CN(C)CCOCCOc1ccc(Cl)c2ccccc12`, the inhibition is -4.55% (inactive). In the case of `COc1cccc(CC2(CO)CCCN(Cc3nc(-c4cccs4)oc3C)C2)c1` (centres undefined), the inhibition is -28.2% (inactive). Next, `COC(=O)c1ccc(COC(=O)CNC(=O)c2cccc(OC)c2)o1`: -4.34% (inactive). Next, `C#CCOCCOCCOCCNc1nc(N2CCN(C(=O)Cn3cc(CCCCN)nn3)CC2)nc(N2CCN(C(=O)[C@H](CCCCN)n3cc(CCC(=O)O)nn3)CC2)n1`: -10.9% (inactive). In the case of `COc1cc(F)c(C2=CC(=O)CC(C)(C)C2)cc1F`, the inhibition is -9.82% (inactive). Next, `CCOc1ccc(NC(=O)CN(C)C(=O)Cn2c(=O)cnc3ccccc32)cc1OCC`: 6.33% (inactive); `CCOC(=O)C1CCCN(C(=O)COc2ccc(N(C)S(=O)(=O)c3ccc(C)cc3)cc2)C1` (centres undefined): 15.8% (inactive).

Consider `CCN(C(=O)COC(=O)/C=C/c1nc2ccccc2s1)C1CCS(=O)(=O)C1` (centres undefined), for which the inhibition is 31.7% (active). For the molecule `O=C(CCN1CCN(C/C=C/c2ccccc2)CC1)Nc1cccc(F)c1`, the inhibition was -21% (inactive). Next, `O=C(CCCn1c(=O)[nH]c2cc(Cl)ccc2c1=O)NCCN1CCN(c2ccccc2)CC1`: 81.3% (active); `Cc1ccc(C(=O)OC(C)CN2CCOCC2)cc1` (centres undefined): 12.8% (inactive). Next, `CCn1cc(C(=O)NCc2ccc3c(c2)OCO3)c2cc(OC)c(OC)cc2c1=O`: -9.78% (inactive). Next, `CC(C)(C)C(=O)CCN1C(=O)C2(OCCO2)c2ccccc21`: -2.06% (inactive); `CCCCN(C(=O)C1=NN(c2cc(C)ccc2C)C(=O)CC1)c1c(N)n(CCC)c(=O)[nH]c1=O`: -7.61% (inactive); `Cc1ccc([C@@H]2CC=C(C(=O)O)[C@H](c3cccc(Cl)c3)N2S(=O)(=O)c2ccc(C)cc2)cc1`: 10.4% (inactive). In the case of `CC(C)n1ncc2c(C(=O)Nc3ccc(CC#N)cc3)cc(C3CC3)nc21`, the inhibition was -20.3% (inactive). Next, `Cc1ccc(C)c(OCCC(=O)OCC(=O)c2ccc3c(c2)NC(=O)CO3)c1`: -0.691% (inactive).

As for `O=C(C1CCN(Cc2ccc(Cl)cc2)CC1)N1CCN(Cc2ccc3c(c2)OCO3)CC1`, the inhibition is -7.43% (inactive). In the case of `CC(CCN1CCN=C1N(C)C)c1ccccc1` (centres undefined), the inhibition is 8.97% (inactive).

For `COc1ccc(OCC(=O)NNC(=O)c2cccc(C)c2)cc1`, the inhibition is 1.66% (inactive). For `NS(=O)(=O)c1ccc(CCNC(=O)COC(=O)COc2cccc(C(F)(F)F)c2)cc1`, the inhibition is -7.34% (inactive). Take `O=C(NC1CCCC1)c1cc(-c2ccccc2)on1`: the inhibition is 37.6% (active).

Turning to `Cc1c(NS(=O)(=O)c2cc(C(=O)NCCc3ccc(F)cc3)cc(Cl)c2Cl)c(=O)n(-c2ccccc2)n1C`, the inhibition was 0.733% (inactive).

Turning to `N#Cc1ccccc1S(=O)(=O)N1CCN(Cc2c(O)ccc3ccccc23)CC1`, the inhibition was -16.7% (inactive). Consider `O=C(NNC(=S)Nc1ccc(Br)cc1Cl)c1ccco1`, for which the inhibition is 0.194% (inactive).

Take `O=C(CN1CCCCC1)Nc1ccccc1C(=O)NC1CC1`: the inhibition was 7.71% (inactive).

As to `CN1CCC(N(C)S(=O)(=O)c2ccc(NC(=O)c3cccc(C#N)c3)cc2)CC1`, the inhibition is -21.6% (inactive). Next, `CCOc1ccc(CCNC(=O)COC(=O)CCS(=O)(=O)c2ccc(C)cc2)cc1OCC`: -15.8% (inactive); `CN(CC(=O)Nc1ccc(Cl)c(C(F)(F)F)c1)C(=O)CCC(=O)c1ccccc1`: 5.01% (inactive).
